Laboratory results from PubChem BioAssay (NCATS).
Inconclusive results are not listed. Activity calls are given as the source filed them. Unless noted, the call rests on the fitted dose curve; in most records, active means well fitted curve in the direction sought with a large enough effect; inconclusive means small, poorly fitted or top-dose-only effect, or another doubt; inactive means no such curve, though single readings can be large; an effect the other way counts as inactive or inconclusive.

How the values were obtained:
[1] = Cell Viability - BJ (AID 421; calls by dose curve;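 further: potency means the concentration at half of the fitted maximal effect; cells exposed to compound for 40 hours at 37 °C before readout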); details: BJ fibroblast viability, qHTS
Method in brief: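 Cytotoxicity as drop in intracellular ATP (CellTiter-Glo, 20 min RT) after 40 hr compound exposure of BJ fibroblasts at 37 °C. Titrations scaled between DMSO and 100 uM tamoxifen, Hill-fitted for AC50.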

[2] = Cell Viability - Jurkat (AID 426;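 active means dose-dependent loss of cell ATP signal giving a full or clear fitted curve, ranked by lower potency value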; further: potency means the concentration at half of the fitted maximal effect); details: qHTS
Method in brief: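 Jurkat (Clone E6-1) cells, 5000/well in complete medium, exposed to compounds for 40 hr at 37C; intracellular ATP measured by CellTiter-Glo luminescence after 20 min at room temperature. AC50 from Hill fits.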

[3] = Cell Viability - Hek293 (AID 427;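 active means compounds whose dose-response curve shows a full or clear partial loss of cell viability, called from curve shape rather than a numeric limit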;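 further: potency means the concentration at half of the fitted maximal effect; cells exposed to compound for 40 hours at 37 °C before reading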); details: qHTS
Method in brief: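 Luminescent ATP content (CellTiter-Glo, 20 min at room temperature) was measured after a 40 hr, 37 °C compound exposure of HEK293 cells. AC50 values came from Hill-equation fits of qHTS concentration-response data normalized to DMSO and 100 uM tamoxifen.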

[4] = Cell Viability - HepG2 (AID 433; calls by dose curve;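 further: potency means the concentration at half of the fitted maximal effect; potency for ATP loss meaning cytotoxicity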); details: qHTS
Method in brief: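 Cytotoxicity is scored as loss of intracellular ATP in HepG2 cells exposed to compounds for 40 h. Concentration-response curves, normalized to DMSO and 100 uM tamoxifen, give AC50 values.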

[5] = Cell Viability - MRC5 (AID 434; calls by dose curve;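 further: potency means the concentration at half of the fitted maximal effect; potency reflects cytotoxicity seen as loss of intracellular ATP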); details: MRC5 lung fibroblast viability, qHTS
Method in brief: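 MRC5 normal human lung fibroblasts (1500/well) were treated with compounds for 40 hr at 37 °C in complete medium, and viable cells were measured as intracellular ATP by CellTiter-Glo luminescence. AC50 came from Hill fits, normalized to DMSO and 100 uM tamoxifen.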

[6] = Cell Viability - SK-N-SH (AID 435; calls by dose curve;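 further: potency means the concentration at half of the fitted maximal effect; compound exposure lasted 40 h at 37 °C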); details: SK-N-SH neuroblastoma cell viability qHTS
Method in brief: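 Cells seeded at 1500 per well and incubated 5 hr at 37 °C. Compound added, then 40 hr at 37 °C. CellTiter-Glo added, 20 min at room temperature, luminescence read.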

[7] = target: Mitogen-activated protein kinase 10 (Mus musculus) (UniProt Q61831); assay: JNK3 AlphaScreen Assay (AID 530; active means well fitted curve in either direction with a large enough effect, not every such curve was filed as active;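 further: kinase came from lysate of stimulated human HepG2 cells; signal reports phosphorylation of biotinylated GST-cJun 1-79 at Ser73 with 10 µM ATP; on the % scale 0 is the no-effect control and ±100 the full control effect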); details: JNK3 lysate, c-Jun phosphorylation; series mostly up to 57.1 µM
Method in brief: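 Inhibitors reduce antibody binding to phosphorylated biotin-cJun, lowering AlphaScreen luminescence. Lysates from HepG2 cells pre-activated by IL-1beta plus TNF-alpha supplied JNK3; compounds were titrated.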

[8] = Cell Viability - N2a (AID 540); details: N2a mouse neuroblastoma cell viability; at 92.2 µM (top of the series);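 further: plate controls were DMSO alone for no effect and tamoxifen control for full effect; nearly all actives have a fitted effect of over 45% in size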
Method in brief: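 Mouse neuroblastoma N2a cells, 1500/well, exposed to compounds 40 h at 37 °C in complete medium. Viability measured as cellular ATP by CellTiter-Glo luminescence; AC50 from Hill fits of concentration-response.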

[9] = Cell Viability - NIH 3T3 (AID 541); details: NIH 3T3 cell viability, qHTS; activity change, negative = cytotoxicity: at 92.2 µM (top of the series);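 further: plate controls were DMSO alone for no effect and tamoxifen positive control for full effect; nearly all actives have a fitted effect of over 25% in size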
Method in brief: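 Mouse NIH 3T3 fibroblasts, 1000 cells/well, rested 5 hr at 37 °C, then exposed to compound for 40 hr at 37 °C in complete medium. Viability read as intracellular ATP by CellTiter-Glo luminescence; AC50 from Hill-equation fits of concentration-response data.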

[10] = Cell Viability - HUV-EC-C (AID 542); details: HUV-EC-C endothelial cell viability, qHTS; series mostly up to 92.2 µM; further: on the % scale 0 is the no-effect control and ±100 the full control effect; nearly all actives have a fitted effect of over 35% in size
Method in brief: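 HUV-EC-C human vascular endothelial cells, 1000/well, exposed to compound for 40 hr at 37 °C in complete medium. Intracellular ATP was read by CellTiter-Glo luminescence. AC50 came from Hill-equation fits of concentration-response data.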

[11] = Cell Viability - H-4-II-E (AID 543); details: H-4-II-E rat hepatoma viability; series mostly up to 92.2 µM; further: on the % scale 0 is the no-effect control and ±100 the full control effect; nearly all actives have a fitted effect of over 35% in size
Method in brief: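 Rat hepatoma H-4-II-E cells, 1500 per well, treated 40 h at 37 °C in complete medium. Cellular ATP read by CellTiter-Glo luminescence; AC50 from Hill fits of concentration-response.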

[12] = Cell Viability - SH-SY5Y (AID 544); details: SH-SY5Y neuroblastoma cell viability; viability change, negative = cytotoxic: at 92.2 µM (top of the series); further: nearly all actives have a fitted effect of over 55% in size
Method in brief: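 SH-SY5Y human neuroblastoma cells (1500/well) incubated 5 h, then compound-treated 40 h at 37 °C in complete medium. Viability read as intracellular ATP by CellTiter-Glo luminescence after 20 min; AC50 from Hill-equation fits of qHTS concentration-response.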

[13] = Cell Viability - Renal Proximal Tubule (AID 545); details: renal proximal tubule cells viability; at 91.7 µM (top of the series), primary cells of rat origin unless noted; further: nearly all actives have a fitted effect of over 40% in size
Method in brief: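 Cytotoxicity is scored as a concentration-dependent drop in cellular ATP in primary rat renal proximal tubule cells exposed for 40 hr. AC50 derives from Hill modelling.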

[14] = Cell Viability - Mesenchymal (AID 546); details: mesenchymal cells viability, qHTS; series mostly up to 91.7 µM;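 further: cells exposed to compound for 40 hours before reading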
Method in brief: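 Normal human renal glomerulus-derived kidney mesenchymal cells, 1000 per well in complete medium, were treated with compounds for 40 hr at 37 °C. Viability was read as intracellular ATP by CellTiter-Glo luminescence; AC50 values came from Hill-equation fits of qHTS concentration-response data.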

[15] = Cellular Toxicity (caspase-3) HepG2 (AID 654); details: HepG2 caspase-3 activation, luminescence, 0% = DMSO only, 100% = tamoxifen; series mostly up to 92.2 µM;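 further: cells exposed to compound for 16 hours before reading; 0% = DMSO alone and 100% = caspase signal from 100 µM tamoxifen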
Method in brief: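 HepG2 cells (1500/well) were treated 16 h at 37 °C in complete medium, then caspase 3/7 activity was read by Caspase-Glo luminescence. Data were normalized to DMSO and 100 uM tamoxifen; AC50 came from Hill-equation fits of qHTS concentration-response.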

[16] = Cellular Toxicity (caspase-3) Jurkat (AID 655); details: Jurkat caspase-3 activation, luminescence, DMSO = 0%, tamoxifen = 100%; at 92.2 µM (top of the series);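 further: cells exposed to compound for 16 h at 37 °C before reading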
Method in brief: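 Caspase 3/7 activation is scored as increased luminescence in Jurkat cells cultured with compound for 16 hours in complete medium. AC50 values come from Hill fits of qHTS concentration-response data normalized to DMSO and 100 uM tamoxifen controls.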

[17] = Cellular Toxicity (caspase-3) HUV-EC-C (AID 656); details: HUV-EC-C cells, caspase-3 activation (apoptosis), vehicle = 0, 100 µM tamoxifen = 100%; series mostly up to 92.2 µM
Method in brief: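 Read-out: luminescence proportional to caspase 3/7 activity, measured 20 min after adding Caspase-Glo 3/7 reagent. Cells (HUV-EC-C) had received compound for 16 hr at 37°C. Increases relative to DMSO and 100 uM tamoxifen gave concentration-response AC50 values.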

[18] = Cellular Toxicity (caspase-3) SHSY5Y (AID 657); details: SH-SY5Y caspase-3 activation, DMSO zero, 10 µM staurosporine = 100%; series mostly up to 91.7 µM
Method in brief: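 Cells plated and incubated 5 h at 37 °C, dosed over a concentration range, incubated 16 h, then given Caspase-Glo 3/7 reagent for 1 h at room temperature before luminescence reading. Staurosporine (10 uM) defined full stimulation.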

[19] = Cellular Toxicity (caspase-3) BJ (AID 658); details: BJ fibroblasts, luminescence, normalized: DMSO 0%, staurosporine 100%; series mostly up to 91.7 µM
Method in brief: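 Luminescent aminoluciferin-substrate cleavage reports caspase 3/7 activity in normal human BJ fibroblasts after 16 hr compound exposure at 37 °C. Normalized to DMSO (basal) and 10 uM staurosporine (100%); AC50 from Hill fit of concentration-response.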

[20] = Cellular Toxicity (caspase-3) MRC-5 (AID 659); details: MRC-5 cells, luminescence, normalized: DMSO 0%, 10 µM staurosporine 100%; series mostly up to 91.7 µM
Method in brief: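 Luminescence from caspase-cleaved aminoluciferin substrate (Caspase-Glo 3/7, 1 hr RT) reports caspase 3/7 activity in MRC-5 lung fibroblasts after 16 hr compound exposure. Normalized to DMSO basal and 10 uM staurosporine as 100%; AC50 from Hill fits.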

[21] = Cellular Toxicity (caspase-3) Mesangial (AID 660); details: mesangial cells, normalized: DMSO 0%, 100 µM tamoxifen 100%; series mostly up to 91.7 µM;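 further: cells exposed to compound for 16 h before the caspase read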
Method in brief: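 Human renal glomerular mesangial cells, 1000/well, 5 h at 37 C before 16 h compound treatment. Caspase-Glo 3/7 luminescence after 20 min; normalized to DMSO and 100 uM tamoxifen, AC50 from Hill fit.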

[22] = Cellular Toxicity (caspase-3) SK-N-SH (AID 661); details: SK-N-SH caspase-3 activation, qHTS, DMSO as zero, staurosporine as full; series mostly up to 91.7 µM
Method in brief: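 Human SK-N-SH neuroblastoma cells, 1500/well, were exposed to compounds for 16 hours at 37 °C. Caspase-Glo 3/7 luminescence was normalized to DMSO (basal) and 10 uM staurosporine (100%), and AC50 came from a Hill fit.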

O=NN(CCO)CCO
inactive: Potency [1] > 92 µM | Potency [2] > 92 µM | Potency [3] > 92 µM | Potency [4] > 92 µM | Potency [5] > 92 µM | Potency [6] > 92 µM | outcome [7] | activity change, negative = cytotoxicity [8] -10.5% | activity change, negative = cytotoxicity [9] -23.2% | Potency [10] | Potency [11] | Potency [12] | activity change, negative = cytotoxicity [13] -10.4% | outcome [14] | outcome [15] | caspase-3 activation [16] -1.33% | outcome [17] | outcome [18] | outcome [19] | outcome [20] | outcome [21] | outcome [22]
